# Assay results taken from PubChem BioAssay (NCI).
# The panel holds about 83,000 compounds, 20% with a hit somewhere; the sample as a whole holds those more often.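 Single-dose data. Exposure time 48 hours. Values below 10 considered active.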 Unmarked numbers belong to inactive results. Calls of active or inactive are those of the source.
# Legend:
# Test in all cases: NCI-60 one-dose screen, 48 h (100 = growth as untreated, 0 = no growth, -100 = all killed)
# Settings in all cases: 10 µM unless noted
# SK-MEL-2 melanoma = tested on: SK-MEL-2 melanoma
# EKVX NSCLC = tested on: EKVX NSCLC
# SN12C renal = tested on: SN12C renal
# UO-31 renal = tested on: UO-31 renal
# TK-10 renal = tested on: TK-10 renal
# ACHN renal = tested on: ACHN renal
# CAKI-1 renal = tested on: CAKI-1 renal
# A498 renal = tested on: A498 renal
# CCRF-CEM leukemia = tested on: CCRF-CEM leukemia
# MOLT-4 leukemia = tested on: MOLT-4 leukemia
# SR leukemia = tested on: SR leukemia
# OVCAR-8 ovarian = tested on: OVCAR-8 ovarian
# OVCAR-5 ovarian = tested on: OVCAR-5 ovarian
# OVCAR-4 ovarian = tested on: OVCAR-4 ovarian
# SK-OV-3 ovarian = tested on: SK-OV-3 ovarian
# IGROV1 ovarian = tested on: IGROV1 ovarian
# HS 578T breast = tested on: HS 578T breast
# NCI/ADR-RES ovarian = tested on: NCI/ADR-RES ovarian
# OVCAR-3 ovarian = tested on: OVCAR-3 ovarian
SMILES,growth (SK-MEL-2 melanoma),growth (EKVX NSCLC),growth (SN12C renal),growth (UO-31 renal),growth (TK-10 renal),growth (ACHN renal),growth (CAKI-1 renal),growth (A498 renal),growth (CCRF-CEM leukemia),growth (MOLT-4 leukemia),growth (SR leukemia),growth (OVCAR-8 ovarian),growth (OVCAR-5 ovarian),growth (OVCAR-4 ovarian),growth (SK-OV-3 ovarian),growth (IGROV1 ovarian),growth (HS 578T breast),growth (NCI/ADR-RES ovarian),growth (OVCAR-3 ovarian)
O=C(CCN1C(=O)/C(=C/c2ccc(O)cc2)SC1=S)Nc1ccc(Cl)cc1,108%,95.8%,91.7%,6.22% (active),108%,84%,92.5%,95%,46.7%,84.7%,110%,97%,95.6%,91.1%,71.8%,79.7%,92.8%,104%,
N#Cc1c(-c2ccc(Cl)cc2)nc(NCCO)[nH]c1=O,94.4%,157%,96.2%,74.5%,97.9%,101%,94.2%,125%,113%,99.5%,99.5%,103%,91.6%,108%,102%,,109%,98.8%,104%
CC/C=C\C[C@@H](O)C/C=C1/C(=O)C=C[C@H]1C/C=C\CCCC(=O)OC,77.9%,88.2%,-29.5% (active),16.9%,31.1%,26.8%,17.9%,97.4%,-9.05% (active),-4.62% (active),-17.5% (active),-6.75% (active),54.1%,44.9%,99.3%,,21%,10.6%,-2.32% (active)
Cc1cccc(NCc2cn(-c3ccc(C(=O)O)cc3)nc2-c2ccc(C(=O)O)cc2)n1,120%,102%,101%,88%,102%,103%,95.7%,95.5%,104%,105%,111%,110%,95.2%,105%,110%,105%,96.9%,108%,106%
COc1ccc(-c2nnc(COc3ccc(Cl)cc3Cl)o2)cc1OC,57.6%,-15.8% (active),12.1%,-36.4% (active),-8.66% (active),13.7%,57.7%,15.9%,29.3%,54.3%,46.8%,20.1%,74.6%,-33.1% (active),37.6%,,4.73% (active),17.5%,1.98% (active)
CCn1cnc2c1c(=O)[nH]c(=O)n2CC1CCC(CNS(=O)(=O)c2ccc(OC3CCOCC3)c(F)c2)CC1 (centres undefined),74.8%,68.1%,62.9%,55.2%,33.7%,72.2%,46.2%,67.1%,52.6%,63%,49.6%,60.5%,64.1%,42%,31.9%,,15.9%,95.8%,60.5%
CCCCn1c(=O)c(-c2cc(-c3ccc(Cl)cc3)nc(-c3ccc(Cl)cc3)c2)cc2cc(C)ccc21,118%,101%,92.2%,86.2%,98.7%,107%,94.8%,103%,101%,105%,109%,100%,100%,110%,115%,96.4%,99.1%,104%,112%
COC1=C(C)C(=O)c2c(c(CCCl)c3n2CCC3O)C1=O (centres undefined),-48.8% (active),13.6%,6.15% (active),-60.4% (active),-35.2% (active),-3.06% (active),10.9%,-79.9% (active),66.3%,74.6%,7.38% (active),12.1%,10.4%,79.1%,-9.52% (active),,-6.16% (active),6.59% (active),0.645% (active)
COc1ccc(-c2nc(NCCO)[nH]c(=O)c2C#N)cc1,98.6%,110%,95.9%,90.5%,99.7%,96.5%,101%,113%,102%,98.8%,94.3%,107%,92.8%,107%,97.7%,,106%,98.1%,111%
O=C(Nc1ccc(Br)cc1F)c1cc(Br)ccc1O,-25.4% (active),9.76% (active),-10.9% (active),-11% (active),15.3%,-0.439% (active),2.12% (active),-42% (active),20.9%,1.26% (active),4.87% (active),11.6%,25.3%,22.4%,12%,,4.22% (active),7.36% (active),5.37% (active)
Oc1c(I)cc(I)cc1CNCCCN(Cc1ccccn1)Cc1ccccn1,-30.9% (active),-85.6% (active),-50.1% (active),-100% (active),-78.5% (active),-100% (active),-96.1% (active),-98.4% (active),3.65% (active),-10.5% (active),4.38% (active),-11.2% (active),-44.9% (active),-94.3% (active),-73% (active),-79.5% (active),-21.7% (active),-17.1% (active),-69.9% (active)
COc1ccc(NC2=C(Br)C(=O)C(C)=C(C)C2=O)cc1,92.4%,83.5%,79.6%,74%,172%,85.6%,94.9%,93.5%,-13.8% (active),-9.34% (active),2.06% (active),-29.7% (active),102%,-99.6% (active),69.4%,,96.9%,,60.3%
N#CC1=C(N)Oc2c(sc3c(Br)cccc23)C1c1ccc([N+](=O)[O-])cc1 (centres undefined),39.6%,58.9%,13.5%,34.6%,71.9%,26.8%,27.1%,-11.8% (active),10%,5.93% (active),-8.87% (active),25.3%,31.1%,39.8%,34%,,10.8%,-26.9% (active),3.67% (active)
CCOC(=O)c1sc2ncc(-c3ccc(OC)cc3)n2c1C,103%,94.8%,92.1%,79.3%,156%,-100% (active),96.3%,107%,94.6%,94.5%,104%,91.6%,105%,97.5%,78.7%,,94.1%,92.3%,108%
COc1ccc(-c2csc(NC(=O)N3CCN(c4cc5c(cc4F)c(=O)c(C(=O)O)cn5C4CC4)CC3)n2)cc1,-20.4% (active),23.1%,5.86% (active),1.86% (active),25.5%,9.82% (active),29%,-15% (active),7.96% (active),3.03% (active),15.4%,3.75% (active),25.5%,18.4%,-8.98% (active),,28.8%,57.5%,-3.32% (active)
CCOC(=O)c1cnn2c3ccccc3n(S(=O)(=O)c3ccc(OC)cc3)c12,66.7%,38.4%,22.2%,46.7%,79.7%,35.4%,42.3%,-3.19% (active),9.32% (active),16.5%,14%,27.5%,42.5%,71.4%,48.2%,28.6%,37.3%,0.145% (active),0.973% (active)
CCCCC[C@H](O)C/C=C1/C(=O)C=C[C@@H]1C/C=C\CCCC(=O)O,79.6%,100%,52.3%,81.9%,111%,83.2%,80.7%,109%,14.9%,43.2%,15.8%,33.7%,152%,77.8%,118%,,95.6%,54.4%,22.2%
